For part of these data: Potency and affinity values are given separately.
What was measured:
Staphylococcus aureus = assay: Antibacterial activity against Staphylococcus aureus MRSA ATCC 43300 (CO-ADD:GP_020); MIC in CAMBH media using NBS plates, by Resazurin F(560/590); type: functional; settings: Concentration 20 uM, ASSAY_TEST Inhibition of Bacterial Growth, detection method Resazurin, Fluorescence (ex560/em590), MEDIA CAMHB, plate type 384well, CORNING #3640, time 18 hr
Acinetobacter baumannii = assay: Antibacterial activity against Acinetobacter baumannii ATCC 19606 (CO-ADD:GN_034); MIC in CAMBH media using NBS plates, by Resazurin F(560/590); type: functional; settings: Concentration 20 uM, ASSAY_TEST Inhibition of Bacterial Growth, detection method Resazurin, Fluorescence (ex560/em590), MEDIA CAMHB, plate type 384well, CORNING #3640, time 18 hr
Escherichia coli = assay: Antibacterial activity against Escherichia coli ATCC 25922 (CO-ADD:GN_001); MIC in CAMBH media using NBS plates, by Resazurin F(560/590); type: functional; settings: Concentration 20 uM, ASSAY_TEST Inhibition of Bacterial Growth, detection method Resazurin, Fluorescence (ex560/em590), MEDIA CAMHB, plate type 384well, CORNING #3640, time 18 hr
Klebsiella pneumoniae = settings: Concentration 20 uM; ASSAY_TEST Inhibition of Bacterial Growth; detection method Absorption (OD600); MEDIA CAMHB; plate type 384well; NBS; CORNING #3640; time 18 hr
Candida albicans = settings: 20 µM
Cryptococcus neoformans = settings: Concentration 20 uM; ASSAY_TEST Inhibition of Fungal Growth; detection method Resazurin; Absorption (OD600-OD570); plate type 384well; NBS; CORNING #3640

## Cc1cc(N(C)C)ccc1/N=N/c1ccc2ncccc2c1
Staphylococcus aureus
  Inhibition: 1.18%
Acinetobacter baumannii
  Inhibition: -8.44%
Escherichia coli
  Inhibition: 5.41%
Klebsiella pneumoniae
  Inhibition: 5.32%
Candida albicans
  Inhibition: 3.26%
Cryptococcus neoformans
  Inhibition: -12.5%

## Cc1nnc(-n2cccc2)s1
Staphylococcus aureus
  Inhibition: 4.2%
Acinetobacter baumannii
  Inhibition: -10.69%
Escherichia coli
  Inhibition: 7.04%
Klebsiella pneumoniae
  Inhibition: -0.01%
Candida albicans
  Inhibition: 2.45%
Cryptococcus neoformans
  Inhibition: -10.77%

## CN1CCN(C2=NCCO2)CC1
Staphylococcus aureus
  Inhibition: 4.85%
Acinetobacter baumannii
  Inhibition: -15.45%
Escherichia coli
  Inhibition: 15.25%
Klebsiella pneumoniae
  Inhibition: 13.16%
Candida albicans
  Inhibition: 3.03%
Cryptococcus neoformans
  Inhibition: 6.31%

## Cc1cc2c(cc1C)N(C(=O)CCl)CC(=O)N2
Staphylococcus aureus
  Inhibition: -15.91%
Acinetobacter baumannii
  Inhibition: -11.28%
Escherichia coli
  Inhibition: 5.03%
Klebsiella pneumoniae
  Inhibition: 7.32%
Candida albicans
  Inhibition: 2.46%
Cryptococcus neoformans
  Inhibition: -7.55%

## Nc1n[nH]c(-c2ccccc2)n1
Staphylococcus aureus
  Inhibition: 11.8%
Acinetobacter baumannii
  Inhibition: -13.69%
Escherichia coli
  Inhibition: 16.83%
Klebsiella pneumoniae
  Inhibition: 8.63%
Candida albicans
  Inhibition: -1.64%
Cryptococcus neoformans
  Inhibition: -8.71%

## CCOC(=O)c1cnc(SCC)nc1O
Staphylococcus aureus
  Inhibition: 11.19%
Acinetobacter baumannii
  Inhibition: -12.25%
Escherichia coli
  Inhibition: 0.66%
Klebsiella pneumoniae
  Inhibition: 10.25%
Candida albicans
  Inhibition: 0.68%
Cryptococcus neoformans
  Inhibition: -8.17%

## c1ccc2[nH]c(-c3ccncc3)nc2c1
Staphylococcus aureus
  Inhibition: 11.19%
Acinetobacter baumannii
  Inhibition: -5.55%
Escherichia coli
  Inhibition: 7.11%
Klebsiella pneumoniae
  Inhibition: 18.73%
Candida albicans
  Inhibition: -0.07%
Cryptococcus neoformans
  Inhibition: -8.67%

## O=c1c(-c2ccc(O)cc2)coc2cc(O)cc(O)c12 [GENISTEIN]
Staphylococcus aureus
  Inhibition: 3.06%
Acinetobacter baumannii
  Inhibition: 1.42%
Escherichia coli
  Inhibition: 2.99%
Klebsiella pneumoniae
  Inhibition: 22.48%
Candida albicans
  Inhibition: 6.45%
Cryptococcus neoformans
  Inhibition: -7.01%

## CN(C)N1C(=O)c2c(Cl)c(Cl)c(Cl)c(Cl)c2C1=O
Staphylococcus aureus
  Inhibition: 2.83%
Acinetobacter baumannii
  Inhibition: 0.5%
Escherichia coli
  Inhibition: 6.02%
Klebsiella pneumoniae
  Inhibition: 6.84%
Candida albicans
  Inhibition: 1.54%
Cryptococcus neoformans
  Inhibition: 46.33%

## Nc1n[nH]c(Nc2ccccc2)n1
Staphylococcus aureus
  Inhibition: 19.31%
Acinetobacter baumannii
  Inhibition: 2.24%
Escherichia coli
  Inhibition: 12.19%
Klebsiella pneumoniae
  Inhibition: 2.99%
Candida albicans
  Inhibition: -0.65%
Cryptococcus neoformans
  Inhibition: -7.66%

## N#C/C(=C\c1cccnc1)c1ccc(Br)cc1
Staphylococcus aureus
  Inhibition: -11.66%
Acinetobacter baumannii
  Inhibition: -1.77%
Escherichia coli
  Inhibition: -11.06%
Klebsiella pneumoniae
  Inhibition: 8.56%
Candida albicans
  Inhibition: 35.8%
Cryptococcus neoformans
  Inhibition: -4.26%

## CC(=O)Oc1ccc(C(c2ccc(OC(C)=O)cc2)c2ccccn2)cc1 [BISACODYL]
Staphylococcus aureus
  Inhibition: 25.36%
Acinetobacter baumannii
  Inhibition: -9.02%
Escherichia coli
  Inhibition: 15.4%
Klebsiella pneumoniae
  Inhibition: 14.3%
Candida albicans
  Inhibition: 0.53%
Cryptococcus neoformans
  Inhibition: -1.75%

## CN(C)S(=O)(=O)c1ccccc1N=C=S
Staphylococcus aureus
  Inhibition: 19.33%
Acinetobacter baumannii
  Inhibition: 5.01%
Escherichia coli
  Inhibition: 10.9%
Klebsiella pneumoniae
  Inhibition: 5.89%
Candida albicans
  Inhibition: 4.38%
Cryptococcus neoformans
  Inhibition: -9.71%

## O=c1[nH]c(=O)n2ncnc2[nH]1
Staphylococcus aureus
  Inhibition: 16.94%
Acinetobacter baumannii
  Inhibition: -11.21%
Escherichia coli
  Inhibition: 5.82%
Klebsiella pneumoniae
  Inhibition: 7.37%
Candida albicans
  Inhibition: -1.3%
Cryptococcus neoformans
  Inhibition: -10.02%

## CC1=CC(C)(C)N=C(S)N1c1cccc2cc(S(=O)(=O)O)ccc12
Staphylococcus aureus
  Inhibition: -5.5%
Acinetobacter baumannii
  Inhibition: 9.59%
Escherichia coli
  Inhibition: -20.55%
Klebsiella pneumoniae
  Inhibition: 7.04%
Candida albicans
  Inhibition: 8.59%
Cryptococcus neoformans
  Inhibition: 39.69%

## COc1cccc(-c2nnc(N)o2)c1
Staphylococcus aureus
  Inhibition: 11.58%
Acinetobacter baumannii
  Inhibition: -10.93%
Escherichia coli
  Inhibition: 4.71%
Klebsiella pneumoniae
  Inhibition: 8.97%
Candida albicans
  Inhibition: 1.68%
Cryptococcus neoformans
  Inhibition: -2.41%

## Nc1nc(N)c(/N=N/c2ccc(C(=O)O)cc2)c(N)n1
Staphylococcus aureus
  Inhibition: 20.24%
Acinetobacter baumannii
  Inhibition: -14.9%
Escherichia coli
  Inhibition: 9.92%
Klebsiella pneumoniae
  Inhibition: 6.15%
Candida albicans
  Inhibition: 7.35%
Cryptococcus neoformans
  Inhibition: -10.91%

## Nc1ccc(Nc2ccccc2)c(S(=O)(=O)O)c1
Staphylococcus aureus
  Inhibition: 8.54%
Acinetobacter baumannii
  Inhibition: 9.36%
Escherichia coli
  Inhibition: -14.68%
Klebsiella pneumoniae
  Inhibition: 15.42%
Candida albicans
  Inhibition: 18.9%
Cryptococcus neoformans
  Inhibition: 17.91%

## CN(C)S(=O)(=O)Nc1ccccn1
Staphylococcus aureus
  Inhibition: 6.72%
Acinetobacter baumannii
  Inhibition: 9.21%
Escherichia coli
  Inhibition: -0.96%
Klebsiella pneumoniae
  Inhibition: 17.6%
Candida albicans
  Inhibition: 5.95%
Cryptococcus neoformans
  Inhibition: -3.86%

## NC(=O)N/N=C1\CC2CC1C1C=CCC21 (configuration not stated)
Staphylococcus aureus
  Inhibition: 5.27%
Acinetobacter baumannii
  Inhibition: -14.41%
Escherichia coli
  Inhibition: 8.37%
Klebsiella pneumoniae
  Inhibition: 17.34%
Candida albicans
  Inhibition: -2.08%
Cryptococcus neoformans
  Inhibition: -9.13%

## CC(=O)O.COc1ccc2nccc(/C=C/c3ccnc4ccc(OC)cc34)c2c1
Staphylococcus aureus
  Inhibition: 1.03%
Acinetobacter baumannii
  Inhibition: -11.4%
Escherichia coli
  Inhibition: 10.64%
Klebsiella pneumoniae
  Inhibition: 6.2%
Candida albicans
  Inhibition: 5.73%
Cryptococcus neoformans
  Inhibition: -5.13%

## O=C(O)CSc1ccc(NC(=O)Nc2ccccc2F)cc1
Staphylococcus aureus
  Inhibition: 18.21%
Acinetobacter baumannii
  Inhibition: 6.88%
Escherichia coli
  Inhibition: 2.53%
Klebsiella pneumoniae
  Inhibition: 17.8%
Candida albicans
  Inhibition: -1.57%
Cryptococcus neoformans
  Inhibition: -6.03%

## Cc1cc(C)c2c(SC(C)C)nc(N)nc2n1
Staphylococcus aureus
  Inhibition: -0.52%
Acinetobacter baumannii
  Inhibition: -6.63%
Escherichia coli
  Inhibition: 2.33%
Klebsiella pneumoniae
  Inhibition: 4.23%
Candida albicans
  Inhibition: 0.54%
Cryptococcus neoformans
  Inhibition: -10.66%

## O=C(COc1cc(Cl)c(Cl)cc1Cl)Nc1ccc([N+](=O)[O-])cc1Cl
Staphylococcus aureus
  Inhibition: 25.16%
Acinetobacter baumannii
  Inhibition: -3.59%
Escherichia coli
  Inhibition: 13.57%
Klebsiella pneumoniae
  Inhibition: 15.89%
Candida albicans
  Inhibition: 2.39%
Cryptococcus neoformans
  Inhibition: 1.18%

## c1ccn(CCc2ccncc2)c1
Staphylococcus aureus
  Inhibition: 10.09%
Acinetobacter baumannii
  Inhibition: -4.91%
Escherichia coli
  Inhibition: 7.14%
Klebsiella pneumoniae
  Inhibition: 10.92%
Candida albicans
  Inhibition: 2.03%
Cryptococcus neoformans
  Inhibition: -5.95%

## Nc1ccc(OC(=O)Nc2ccc(O)cc2)cc1
Staphylococcus aureus
  Inhibition: -11.3%
Acinetobacter baumannii
  Inhibition: 1%
Escherichia coli
  Inhibition: -11.72%
Klebsiella pneumoniae
  Inhibition: 2.2%
Candida albicans
  Inhibition: -2.4%
Cryptococcus neoformans
  Inhibition: 12.42%

## N#CC1C=Cc2c(ccc3ccccc23)N1C(=O)c1ccccc1 (configuration not stated)
Staphylococcus aureus
  Inhibition: 29.76%
Acinetobacter baumannii
  Inhibition: -9.2%
Escherichia coli
  Inhibition: 7.35%
Klebsiella pneumoniae
  Inhibition: 24.48%
Candida albicans
  Inhibition: 11.9%
Cryptococcus neoformans
  Inhibition: 2.44%

## CCCCCn1cnc2c(S)nc(N)nc21
Staphylococcus aureus
  Inhibition: 4.88%
Acinetobacter baumannii
  Inhibition: -14.99%
Escherichia coli
  Inhibition: 12.21%
Klebsiella pneumoniae
  Inhibition: 5.23%
Candida albicans
  Inhibition: 1.29%
Cryptococcus neoformans
  Inhibition: -16.43%

## COC1OCC(O)C(NC(=O)N(C)N=O)C1O (configuration not stated)
Staphylococcus aureus
  Inhibition: -1.39%
Acinetobacter baumannii
  Inhibition: 15.65%
Escherichia coli
  Inhibition: -7.74%
Klebsiella pneumoniae
  Inhibition: 18.14%
Candida albicans
  Inhibition: 5.35%
Cryptococcus neoformans
  Inhibition: -2.94%

## CN1C(=C=Cc2cc(I)c(O)c(I)c2)C(C)(C)c2ccccc21
Staphylococcus aureus
  Inhibition: 20.66%
Acinetobacter baumannii
  Inhibition: 1.84%
Escherichia coli
  Inhibition: 10.92%
Klebsiella pneumoniae
  Inhibition: 7.2%
Candida albicans
  Inhibition: 6.34%
Cryptococcus neoformans
  Inhibition: 5.51%

## COC1=CC(C)C2CC3OC(O)CC4C(C)=C(OC)C(=O)C(C2(C)C1=O)C34C (configuration not stated)
Staphylococcus aureus
  Inhibition: 7.24%
Acinetobacter baumannii
  Inhibition: 8.28%
Escherichia coli
  Inhibition: -3.89%
Klebsiella pneumoniae
  Inhibition: 9.99%
Candida albicans
  Inhibition: 3.92%
Cryptococcus neoformans
  Inhibition: 7.39%

## COc1cc([N+](=O)[O-])ccc1NC(=O)Oc1ccc(NC(C)=O)cc1
Staphylococcus aureus
  Inhibition: 1.87%
Acinetobacter baumannii
  Inhibition: 5.68%
Escherichia coli
  Inhibition: 0.56%
Klebsiella pneumoniae
  Inhibition: 4.62%
Candida albicans
  Inhibition: 0.51%
Cryptococcus neoformans
  Inhibition: -16.29%

## CC1(C)OC2C(CO)OC(n3cnc4c(S)ncnc43)C2O1 (configuration not stated)
Staphylococcus aureus
  Inhibition: 1.89%
Acinetobacter baumannii
  Inhibition: -15.97%
Escherichia coli
  Inhibition: 11.94%
Klebsiella pneumoniae
  Inhibition: 6.21%
Candida albicans
  Inhibition: 4.06%
Cryptococcus neoformans
  Inhibition: -14.25%

## Nc1ncnc2c1ncn2C=C=CCO
Staphylococcus aureus
  Inhibition: 13.44%
Acinetobacter baumannii
  Inhibition: 8.12%
Escherichia coli
  Inhibition: -2.59%
Klebsiella pneumoniae
  Inhibition: 6.59%
Candida albicans
  Inhibition: 1.58%
Cryptococcus neoformans
  Inhibition: -2.86%

## CS(=O)(=O)Nc1nc2ccccc2[nH]1
Staphylococcus aureus
  Inhibition: 10.98%
Acinetobacter baumannii
  Inhibition: 4.83%
Escherichia coli
  Inhibition: -1.14%
Klebsiella pneumoniae
  Inhibition: 15.79%
Candida albicans
  Inhibition: 3.39%
Cryptococcus neoformans
  Inhibition: -3.84%

## CC(=O)Nc1cccc(NC(C)=O)n1
Staphylococcus aureus
  Inhibition: 23.71%
Acinetobacter baumannii
  Inhibition: -5.95%
Escherichia coli
  Inhibition: 17.6%
Klebsiella pneumoniae
  Inhibition: 13.05%
Candida albicans
  Inhibition: -2.4%
Cryptococcus neoformans
  Inhibition: -1.6%

## COc1ccc(C(=S)N2CCN(c3cccc(Cl)c3)CC2)cc1
Staphylococcus aureus
  Inhibition: 13.14%
Acinetobacter baumannii
  Inhibition: 2%
Escherichia coli
  Inhibition: 3.07%
Klebsiella pneumoniae
  Inhibition: 17.03%
Candida albicans
  Inhibition: 9.51%
Cryptococcus neoformans
  Inhibition: -10.07%

From ChEMBL document CHEMBL4296182, “CO-ADD screening of NIH NCI Diversity Set V”
